This is a sample that favours compounds with a hit; in the whole collection about 12% have one here.
FMDV antiviral – antivirals against foot and mouth disease virus; FMDV antiviral cell-based qHTS; 1.2% of 410,000 active; AID 1159524; Potency, µM (doses to about 57.9 µM), for inactives: at the highest dose activity change, negative = inhibition, hits mostly inhibitors; calls by dose curve; tested in HEK293T cells; note: read-out not given here; potency is the fitted concentration of half-maximal effect; % is set by controls: 0 for no effect and ±100 for the full control effect; nearly all actives have a fitted effect of over 45% in size
Shiga toxin inh – inhibitors of Shiga toxin in Vero cells; 9.2% of 290,000 active; Vero cells, Shiga toxin protein synthesis inhibition reporter; inhibition, % at 38.7 µM; in the data active = inhibition mostly above about 28%, no sharp cut-off; inactive = mostly below about 43%; note: 0% is about no effect
CHX counter – counter-screen for Shiga toxin inhibitors: cycloheximide protein synthesis inhibition. cell reporter, cycloheximide protein synthesis inhibition counterscreen. max response, %. 12% of 300,000 active; in the data active = max response mostly above about 13%, no sharp cut-off; inactive = mostly below about 14%; note: read at 38.3 µM for the half of the compounds with a filed dose; 0% is about no effect
Sm TGR block – blocks Schistosoma mansoni thioredoxin glutathione reductase; 3% of 360,000 active; purified TGR, DTNB reduction, TNB absorbance 405 nm; AID 485364; Potency, µM (doses to about 114 µM), without a hit: at the highest dose activity change, negative = inhibition, hits mostly inhibitors; active = well fitted inhibition curve with a large enough effect; inconclusive = small, poorly fitted or top-dose-only effect; inactive = no such curve, though single readings can be large or run the other way; note: potency is the fitted concentration of half-maximal effect; % is set by controls: 0 for no effect and ±100 for the full control effect; nearly all actives have a fitted effect of over 60% in size
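First, TGR (20 nM dispensed) and NADPH were mixed with compound. Second, a 15 min room-temperature incubation followed. Third, further NADPH and then DTNB were added to start the reaction. Finally, TNB absorbance was monitored kinetically.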
* = called active by the depositor; ? = inconclusive; nt = no result given; ! = not active in a repeat; [ ] = another dose, or the depositor's remark.

SMILES | FMDV antiviral | Shiga toxin inh | CHX counter | Sm TGR block
O=C(Nc1ccccc1)c1cccc(C(=O)Nc2ccccc2)n1 | -6% | -5 | -2 | -1%
COC(=O)C(Cc1cnc(Cl)s1)(C(=O)OC)c1ccc([N+](=O)[O-])cc1[N+](=O)[O-] | ? | -25 | -5 | -6%
CCCCOC(=O)c1ccc(NC(=O)Cc2coc3c(C)c(C)ccc23)cc1 | -24% | nt | nt | 21%
COc1ccc(N=C2CCS(=O)(=O)c3sccc32)cc1 | 30% | 72 | 41* | nt
Cc1ccc(OCC(=O)Nc2ccc3c(c2)OCO3)c([N+](=O)[O-])n1 | 48% | 54* | 28* | -16%
CCc1nnc(NC(=O)CSc2nccn2Cc2ccc(Cl)cc2)s1 | -26% | nt | nt | -16%
CC1=C(C)/C(=N\OS(=O)(=O)c2ccccc2)C=CC1=O | 11µM* | -15 | -2 | 2.5µM*
CC(C)CN1CCC(=O)N([C@H](CO)c2ccccc2)CC1 | -4% | -3 | 1 | -2%
O=C(Cc1ccc(NC(=O)N2CCCCc3ccccc32)cc1)NCc1ccccc1Br | -13% | nt | nt | 0%
NNC(=S)Nc1ccccc1Cl | 2% | 86* | 43* | -11%
CCCOc1ccc(CC2C(=O)Nc3ccc(Br)cc32)cc1 (stereo unspecified) | -11% | nt | nt | -7%
O=C(Nc1cccc(C(=O)N2CCN(Cc3ccccc3)CC2)c1)c1ccccc1 | ? | 33 | 1 | -11%
O=C(N=c1nc2ccccn2s1)c1ccccc1 | -32% | 152* | 41* | -9%
Cc1ccc(C(=O)Nc2cc(-c3nc4cc(Cl)ccc4o3)ccc2C)c(C)c1 | ? | nt | nt | -2%
Cc1ccc(/C=N/NC(=O)CSc2nc3ccccc3n2C)s1 | -6% | 23 | 13 | 0%
CC(=O)Nc1ccc(S(=O)(=O)NC(CC(=O)NCCc2ccccc2)C(C)C)cc1 (stereo unspecified) | nt | 52 | 31* | 2%
Clc1ccc(-c2nc3ccccc3n2OCc2ccccc2)cc1 | 11% | -4 | -2 | 6%
Cc1cccc(N/N=C2/COC(C)(C)CC2=O)c1 | 47% | 133* | 78* | -4%
Cc1ccc(-c2[nH]n3c(=O)c4c(nc3c2C)CCCC4)cc1 | 35% | -5 | 3 | 3%
COc1ccc(Nc2nc(N)nc(CN3CCC(C)CC3)n2)cc1 | 7% | 18 | 4 | 45%
CC(=O)Nc1ccc(C(=O)OCc2ccccc2Cl)cc1 | 88% | 64* | 42* | -1%
COc1cc(Cl)c(C)cc1NC(=O)c1cc2c(=O)oc3ccccc3c2s1 | 4% | nt | nt | -7%
O=C(CCc1ccccc1)Nc1cccnc1 | 42% | 104* | 13* | 0%
O=C(Nc1ccc(C(=O)OCc2cc(=O)n3nc(C4CC4)sc3n2)cc1)c1ccccc1 | ? | nt | nt | 3%
COc1ccc(N2C(=O)CC(N3CCC(n4c(=O)[nH]c5ccccc54)CC3)C2=O)cc1 (stereo unspecified) | 0% | -22 | -4 | 35µM*
SMILES | FMDV antiviral | Shiga toxin inh | CHX counter | Sm TGR block
COc1ccc(CNS(=O)(=O)c2ccc(F)c(C(=O)Nc3ccccc3OC)c2)cc1 | 1% | -11 | -4 | 2%
O=C1NC(=Nc2ccc(O)cc2)S/C1=C/c1ccco1 | 5% | 22 | 17* | 25µM*
Cc1ccc(N2CC(NC(=O)C3CCCC3)CC2=O)cc1C (stereo unspecified) | -10% | nt | nt | -7%
COC(=O)c1ccc(OCC(=O)c2ccccc2OC)cc1 | 19% | 54 | 22* | -6%
Cn1cc(C(=O)NP(=O)(N2CCOCC2)N2CCOCC2)c2ccccc21 | -1% | 16 | 0 | -3%
Cc1nc(Nc2ccc(S(N)(=O)=O)cc2)sc1-c1ccccc1 | 30% | 47 | 31* | -4%
CCOC(=O)c1cccc(NC(=O)c2ccc3snnc3c2)c1 | 0% | nt | nt | 1%
NC(=O)c1ccccc1NC(=O)/C=C/c1ccccc1 | -1% | 63* | 34* | 4%
CSc1cccc(NC(=S)N2CCC(N(C)C3CCCCC3)CC2)c1 | -19% | -2 | -2 | 45µM*
N/C(=N\O)c1ccc(NC(=O)c2cccs2)cc1 | 28% | 109* | 58* | -3%
Cc1ccc(Sc2ccc(CO)cc2[N+](=O)[O-])cc1 | -16% | 18 | 10 | -5%
N#CC1=C(N2CCOCC2)/C(=C\c2ccccc2)CC1 | -30% | -21 | -1 | -27%
CCOc1ccc(C[C@H]2NC(=O)CCSSC[C@@H](C(=O)N3CCC[C@H]3C(=O)N[C@@H](CCCN)C(=O)NCC(N)=O)NC(=O)[C@H](CC(N)=O)NC(=O)[C@H]([C@@H](C)O)NC(=O)[C@H]([C@@H](C)CC)NC2=O)cc1 | nt | 19 | -10 | nt
Oc1ccc(Cl)cc1CNc1ccccn1 | 16% | 52 | 15* | 2%
Cc1oc2c(c(C)cc3oc(=O)c(CC(=O)NCCc4ccc(Cl)cc4)c(C)c32)c1C | -10% | nt | nt | 10%
COCCNC(=S)Nc1ccc(Cl)c(Cl)c1 | 44% | 5 | 15* | ?
Cc1ccnc(NCc2cc(Cl)ccc2O)c1 | 44% | nt | nt | nt
COc1ccc(C2CC(c3ccc(OC)cc3O)=NN2C(=O)c2ccccc2)cc1 (stereo unspecified) | 14% | -6 | 4 | 13%
CCCC(NC(=O)CCl)c1ccccc1 (stereo unspecified) | ? | -4 | 6 | 45µM*
O=C(Nc1ccccc1)Nc1ccc(F)c([N+](=O)[O-])c1 | ? | 46* | 45* | -10%
Cn1c(O)c(N=NC(=O)Cc2c[nH]c3ccccc23)c2ccccc21 | -13% | nt | nt | nt
COc1ccc(Cl)cc1NC(=O)c1cc2nc(-c3ccc(C)cc3)cc(C(F)(F)F)n2n1 | -12% | nt | nt | 2%
Cc1nc(-c2nc(-c3c(C(=O)NN)noc3C)cs2)cs1 | 31% | 66* | 28* | -2%
CCOC(=O)c1c(C)[nH]c(C(=O)OCC(=O)NC(C)(C)C)c1C | -26% | 10 | 23* | 1%
O=C(O)c1ccc(S(=O)(=O)N[C@H](Cc2ccc(C(F)(F)F)cc2)C(=O)O)cc1 | nt | 2 | -3 | 6%
SMILES | FMDV antiviral | Shiga toxin inh | CHX counter | Sm TGR block
O=c1[nH]c2ccc(N=Cc3c(O)ccc4cc(Br)ccc34)cc2[nH]1 | -18% | -8 | -4 | 32µM*
Cc1ccccc1C(=O)Nc1nnc(S(=O)(=O)N(C)Cc2ccccc2)s1 | 29% | nt | nt | -8%
COc1ccc(Nc2nc(C)c(C(C)=O)s2)cc1 | 41% | nt | nt | nt
COc1ccc(N2CCN(C(=O)c3ccc(NS(=O)(=O)c4cccs4)cc3)CC2)cc1 | 37% | 63* | 27* | 7%
Cc1nc2c(c(C)nn2C(C)(C)C)c(C)c1CCC(=O)Nc1ccc(Br)cc1Br | 0% | nt | nt | -3%
COc1cccc(/C=N/NC(=O)c2ccc([N+](=O)[O-])cc2Cl)c1O | 0% | -18 | 17* | -1%
CC(C)(C)CC(=O)Nc1cc(S(=O)(=O)N2CCCCCC2)ccc1Cl | -20% | -12 | -5 | -3%
NC(=O)c1ccc(NCC2COc3ccccc3O2)c([N+](=O)[O-])c1 (stereo unspecified) | 9% | 29 | 33* | 13%
COc1ccc(OC)c(CNc2ccc3c(c2)CCC3)c1 | -5% | 66* | 43* | ?
O=C(/C=C/NNC(=O)c1ccccc1)c1ccc([N+](=O)[O-])cc1 | -10% | 87* | 38* | -2%
CN1CCC(=O)N(C(CSc2ccc(Br)cc2)c2ccccc2)CC1 (stereo unspecified) | nt | 83* | 33* | nt
COc1ccc2c(c1)CC(C(=O)Nc1c(C)cc(C)cc1C)CO2 (stereo unspecified) | -1% | nt | nt | 2%
Nc1nc(Cl)cc(NCCc2ccccc2)n1 | nt | 13 | 15* | -15%
COc1ccc(NC(=O)c2ccc(NC(=O)c3cccs3)cc2)cc1 | -11% | 1 | 9 | 1%
O=C1c2[nH]nc(-c3ccccc3O)c2C(c2ccc(Cl)cc2)N1CCc1ccccc1 (stereo unspecified) | ? | nt | nt | 8%
O=C(Cc1ccccc1)N/N=C/C=C/c1ccccc1[N+](=O)[O-] | 32% | 18 | 16* | 3%

Source: PubChem BioAssay (National Center for Advancing Translational Sciences (NCATS))
